PubChem BioAssay (Tox21)
“And” between values parts separate entries of the source, which are not always exact repeats. Equal values may be shown once. Results filed as inconclusive are left out. A call without a number means that no potency is given here. The source made the active and inactive calls. The call rests on the fitted dose curve.

Assay: qHTS assay to identify small molecule antagonists of the sonic hedgehog signaling (Shh) pathway (AID 1259369); further: nearly all actives have a fitted effect of over 45% in size
Conditions: NIH/3T3 Gli1-Luc reporter, Shh antagonist, luminescence 24 h; series mostly up to 92.4 µM; activity change, negative = inhibition: at the top concentration
Procedure, shortened: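 Screening used 3T3Gli1-Luc cells at 2,000 per well, compounds delivered in DMSO, and conditioned medium as agonist stimulus; plates incubated 24hr at 37 C and 5% CO2 before a 30min luciferase step.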
Potency means the concentration at half of the fitted maximal effect.

**Q.** Which Potency does the source give for Nc1ccc([N+](=O)[O-])cc1N here?
**A.** 2.43 µM (active)

**Q.** With N#CCCCCC#N as the compound, how does the “activity change, negative = inhibition” value read?
**A.** -3.01% (inactive)

**Q.** With C[N+](C)(C)CC(=O)O as the compound, how does the Potency read?
**A.** inactive

**Q.** Which “activity change, negative = inhibition” value does the source give for O=S(=O)(O)C(F)(F)C(F)(F)C(F)(F)C(F)(F)C(F)(F)C(F)(F)C(F)(F)C(F)(F)F here?
**A.** -29.4% (inactive)

**Q.** For CC(C)(C#N)N=NC(C)(C)C#N, which Potency is on record?
**A.** inactive

**Q.** With Cl as the compound, how does the Potency read?
**A.** inactive

**Q.** Which Potency does the source give for CCCCCCCCCC(CC)c1ccc(S(=O)(=O)O)cc1 (configuration not stated) here?
**A.** inactive

**Q.** For O=[N+]([O-])c1ccc(Cl)c([N+](=O)[O-])c1, which Potency is on record?
**A.** 1.1 µM (active) and 6.86 µM (active)

**Q.** Which Potency does the source give for Clc1ccc(C(Cl)(Cl)Cl)cc1 here?
**A.** inactive

**Q.** With CC(C)=CC1C(C(=O)OCN2C(=O)C3=C(CCCC3)C2=O)C1(C)C (configuration not stated) as the compound, how does the Potency read?
**A.** inactive

**Q.** With C[N+](C)(C)C as the compound, how does the Potency read?
**A.** inactive

**Q.** Which Potency does the source give for CCCCOCC1CO1 (configuration not stated) here?
**A.** inactive

**Q.** For ClCC(Cl)CCl, which “activity change, negative = inhibition” value is on record?
**A.** 12.2% (inactive)

**Q.** Which “activity change, negative = inhibition” value does the source give for CCCCOCCOC(C)=O here?
**A.** 5.9% (inactive)

**Q.** Which Potency does the source give for NN=C(N)N here?
**A.** inactive

**Q.** With COP(=S)(OC)Oc1ccc(S(=O)(=O)N(C)C)cc1 as the compound, how does the “activity change, negative = inhibition” value read?
**A.** 10.3% [at 42.5 µM] (inactive)

**Q.** For CCC[CH2][Sn]([Cl])([CH2]CCC)[CH2]CCC, which Potency is on record?
**A.** 0.307 µM (active)

**Q.** For ClC(Cl)=C(Cl)C(Cl)=C(Cl)Cl, which Potency is on record?
**A.** inactive

**Q.** With CCCCC(C#N)(Cn1cncn1)c1ccc(Cl)cc1 (configuration not stated) as the compound, how does the “activity change, negative = inhibition” value read?
**A.** -6.44% (inactive)

**Q.** With CCOP(=S)(OCC)SCSC(C)(C)C as the compound, how does the Potency read?
**A.** inactive

**Q.** Which Potency does the source give for C[N+](C)(C)CC(=O)[O-] here?
**A.** inactive

**Q.** For O=NN(c1ccccc1)c1ccccc1, which “activity change, negative = inhibition” value is on record?
**A.** -8.01% (inactive)

**Q.** With CC1CC(=O)O1 (configuration not stated) as the compound, how does the Potency read?
**A.** inactive

**Q.** Which Potency does the source give for CNC(=S)S here?
**A.** inactive

**Q.** With c1ccc(C2CO2)cc1 (configuration not stated) as the compound, how does the Potency read?
**A.** inactive

**Q.** For CCC1(c2ccc(N)cc2)CCC(=O)NC1=O (configuration not stated), which Potency is on record?
**A.** inactive

**Q.** For CC(C)(c1ccccc1)c1ccc(O)c(C(C)(C)c2ccccc2)c1, which Potency is on record?
**A.** 30.4 µM (active) and 13.7 µM (active)
